Most compounds without a hit are left out; they make up all but 4.2% or so of the library.
PfHsp90 yeast 2: inhibits growth of yeast expressing Plasmodium falciparum Hsp90 | S. cerevisiae expressing PfHsp90, BacTiter-Glo ATP, 48 h; yeast lacking PDR1 and PDR3 efflux regulators | inhibition, % at 9.4 µM | 310,000 tested, 0.32% active;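 active = every replicate shows inhibition above about 80%, whatever the replicate mean, limit read from the data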;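 note: 0% = DMSO neutral controls and 100% = 20 µM radicicol positive controls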
NALP1 inh: inhibitors of NALP1 inflammasome in yeast | 280,000 tested, 0.61% active | S. cerevisiae NALP1/ASC/caspase-1 growth, X-gal OD620, 72 h | inhibition, % at 10 µM; in the data active = inhibition mostly above about 24%, no sharp cut-off; inactive = mostly below about 32%
NLRP3 yeast inh: NALP3 inhibition in yeast. Yeast reconstituted NLRP3/ASC/caspase-1, beta-gal luminescence, 24 h. inhibition, % at 10 µM. 330,000 tested, 0.39% active;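 active = inhibition of 50% or more; inactive = inhibition below 50%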;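 note: plate controls were induced DMSO wells for no effect and uninduced yeast grown without galactose for full effect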
TIM10 inh: inhibits growth of TIM10 yeast strain | S. cerevisiae TIM10 strain growth, BacTiter-Glo luminescence, 24 h | inhibition, % at 10 µM | 330,000 tested, 1.4% active;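 active = inhibition of 40% or more at the single tested concentration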;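 note: wild-type TIM10 isogenic control strain grown at permissive 25 °C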
tim10-1 inh: tim10-1 yeast growth inhibition | inhibition, % at 20 µM | 330,000 tested, 2.2% active | S. cerevisiae tim10-1 ts strain growth, BacTiter-Glo, 24 h;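 active = inhibition of at least 40%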;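 note: mutant grown at 25 °C; 0% = DMSO wells with yeast and 100% = wells holding no yeast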
tim23-1 inh: inhibits growth of tim23-1 mutant yeast | S. cerevisiae tim23-1 growth, BacTiter-Glo luminescence, 24 h | inhibition, % at 20 µM | 330,000 tested, 1.3% active | AID 463212;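 active = growth inhibition of the mutant yeast at or above 50%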;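 note: temperature-sensitive mutant grown at 25 °C; plate controls were DMSO-treated mutant yeast for no effect and medium wells lacking yeast for full effect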
tim23-1 confirm: tim23-1 yeast growth inhibition, confirmed. shares compounds with tim23-1 inh. S. cerevisiae tim23-1 growth, BacTiter-Glo luminescence, 24 h. inhibition, % at 20 µM. 4,400 tested, 83% active. AID 463218;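 active = inhibition above about 39% in either of two replicate wells at 20 µM, limit read from the data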;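 note: temperature-sensitive tim23-1 mutant grown at 25 °C; 0% = DMSO wells with yeast and 100% = medium wells without yeast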
Active calls of the source: *; . = not tested or not shown.

SMILES	PfHsp90 yeast 2	NALP1 inh	NLRP3 yeast inh	TIM10 inh	tim10-1 inh	tim23-1 inh	tim23-1 confirm
COc1ccc(/C=C/C(=O)NC2CC3CCC2C3)cc1 (stereo not given)	-2.4	6.1	10.6	4.2	5.2	25.4	.
CCOC(=O)C(Cc1c[nH]c2cc([N+](=O)[O-])ccc12)(NC(C)=O)C(=O)OCC	-3.5	.	.	.	.	.	.
O=CN1CCN(S(=O)(=O)c2ccc(S(=O)(=O)NC3CCCCC3)cc2)CC1	12.1	16.7	15.7	-14.3	7.0	-0.3	.
COC(=O)c1ccccc1NC(=O)c1ccccc1OC	-18.5	27.6	34.8	0.1	36.7	51.2*	32.0
COc1ccc(NC(=O)CN2C(=O)CSC(C)C2=O)cc1 (stereo not given)	-11.0	4.7	2.2	6.5	4.8	-5.7	.
Nn1cnnc1N/N=C/c1cc(Br)cc(Br)c1O	-50.4	9.3	49.8	39.1	4.4	56.8*	60.1*
CCCCC(=O)NC(c1ccc(C(C)C)cc1)c1ccc2cccnc2c1O (stereo not given)	89.7*	23.5	21.4	-22.8	-20.2	57.8*	59.2*
COc1cccc(NC(=O)CN(C)C(=O)C23CC4CC(CC(Cl)(C4)C2)C3)c1	-2.5	.	-1.6	20.6	28.0	36.5	.
COc1ccc(NS(=O)(=O)c2ccc3c(c2)Cc2ccccc2-3)cn1	-68.6	18.6	32.6	31.6	20.5	63.6*	28.8
COc1cccc(Nc2nc(-c3sc(N)nc3C)cs2)c1	21.5	6.2	22.4	9.9	15.5	23.3	.
Cc1cccc(NS(=O)(=O)c2ccc3c(c2)oc(=O)n3C)c1C	-1.1	-8.3	8.5	0.3	-5.0	95.1*	20.0
O=C(Nc1ccc(-c2cn3c(n2)SCC3)cc1)c1ccco1	0.4	14.3	12.1	15.6	10.5	50.6*	44.0*
O=C(Nc1ccc(C(=O)N2CCCc3ccccc32)cc1)c1cccs1	3.5	-17.9	23.0	7.4	4.1	51.9*	44.3*
CCCCC(=O)NC(c1ccccc1)c1ccc2cccnc2c1O (stereo not given)	114.8*	-5.4	7.9	6.7	10.9	66.3*	57.5*
OC(c1ccccc1)(C1CCCCC1)C(CN1CCOCC1)c1ccccc1 (stereo not given)	1.8	1.7	0.6	26.6	17.7	50.4*	30.8
Cc1[nH]n(-c2ccccc2)c(=O)c1/C=C1\C=NN=C1c1ccccc1	2.9	-7.9	7.4	22.4	25.9	61.8*	55.1*
COc1ccc(C(O)(C2CCCCC2)C(CN2CCOCC2)c2ccccc2)cc1 (stereo not given)	4.1	5.8	5.4	19.4	35.8	33.7	.
O=C(Nc1ccc(C(F)(F)F)cc1)N1CCN(c2ccnc3cc(Cl)ccc23)CC1	-1.9	.	19.1	24.1	15.8	51.2*	46.4*
CCCCCOc1ccc(C(=O)NCC2(c3ccccc3)CCOCC2)cc1	-15.8	16.5	27.2	27.0	36.9	50.7*	46.0*
O=C1NCCOC(=O)[C@H](Cc2ccc(F)cc2)C/C=C\C[C@@H]1CC(=O)N(CCO)Cc1ccccc1	-5.0	.	5.6	3.8	-8.5	-0.4	.
CCOc1ccc(NCc2cc3c(C(C)(C)C)nn(-c4ccccc4)c3[nH]c2=O)cc1	103.2*	-8.9	46.4	31.6	22.4	58.5*	54.8*
Cc1ccc(Nc2cc(C)c3ccc(O)cc3n2)cc1C	8.8	.	27.3	10.9	-16.4	81.9*	35.9*
O=C1C=C(c2ccc3c(c2)OCCO3)C[C@@H](c2ccc(F)cc2)C1	5.8	.	0.9	16.8	22.4	51.0*	47.5*
CCOC(=O)c1c(NC(=O)CSc2nnnn2-c2ccc(OC)cc2)sc(C)c1C	5.3	-10.6	2.7	-0.8	20.6	50.2*	81.7*
COc1cc2oc(=O)cc(-c3ccc(-c4ccc(O)cc4)cc3)c2c(OC)c1OC	-23.6	.	.	1.0	27.7	55.7*	35.4
SMILES	PfHsp90 yeast 2	NALP1 inh	NLRP3 yeast inh	TIM10 inh	tim10-1 inh	tim23-1 inh	tim23-1 confirm
COc1ccccc1NS(=O)(=O)c1cccc(C(=O)NNC(=O)C(C)NC(=O)c2ccco2)c1 (stereo not given)	14.6	.	9.9	-1.0	-13.4	-3.5	.
Cn1c(N)c(C(=O)COC(=O)c2ccccc2C(=O)c2ccc(Cl)cc2)c(=O)n(C)c1=O	.	.	18.3	5.6	8.6	13.6	.
CCc1ccc(NCc2cc3c(C)nn(-c4ccccc4)c3[nH]c2=O)cc1	33.1	-6.5	13.3	10.2	12.7	13.8	.
Cn1c(N2CCOCC2)nc2c1c(=O)n(Cc1ccc(Cl)c(Cl)c1)c(=O)n2C	2.8	31.2	43.4	15.2	37.1	54.8*	37.5
CCN1CCN(c2oc(/C=C/c3ccccc3)nc2C#N)CC1	12.4	.	17.5	31.4	4.7	5.5	.
Cc1sc(N)c(C(=O)c2ccccc2)c1C	-15.8	-4.6	2.8	11.8	8.1	4.9	.
CC1=CC(=NOC(=O)/C=C/c2ccccc2)C=C(C)C1=O	.	-15.0	-10.0	29.2	37.3	70.2*	52.6*
CN(Cc1ccccc1)C(=O)c1ccc(NC(=O)Cc2ccc(NC(=O)C3CCCN(C(=O)c4ccccc4)C3)cc2)cc1 (stereo not given)	0.5	.	.	.	.	.	.
CCN1CCN(C(=O)c2cn(CCOC)c(=O)c3c2c2ccccc2n3C)CC1	22.7	20.1	-0.5	1.5	5.9	-11.5	.
COc1cc(SC)ccc1C(=O)Nc1ccc2c(c1)CCC2	-0.8	5.6	19.3	5.2	29.6	50.7*	39.3*
O=S(=O)(Nc1ccc(-c2csc(-c3ccccc3)n2)cc1)c1ccccc1	71.5	34.1	-5.4	24.5	21.6	50.0*	39.0
COc1ccc2nc3oc(C(=O)N4CCC(C(N)=O)CC4)cc3cc2c1	-19.2	14.1	7.9	-5.2	5.8	10.5	.
C[C@@]12C(=O)Nc3cc(F)c(F)cc3C(=O)N1[C@H]1c3ccccc3OC[C@@H]1[C@@H]2c1ccccc1	37.9	.	.	.	.	.	.
Cc1cccc(-n2c(CNC(=O)c3ccc(S(=O)(=O)N(C)C)cc3)nnc2SCC(=O)Nc2ccc(F)cc2)c1	4.0	38.0	-2.0	-1.3	-14.6	6.3	.
COc1ccc(-c2csc(NS(=O)(=O)c3ccc([N+](=O)[O-])cc3)n2)cc1	-11.0	23.3	13.4	3.3	17.1	84.3*	9.1
Fc1ccc(C(CNC(=S)NC2CCCCC2)N2CCOCC2)cc1 (stereo not given)	3.3	-35.9	18.0	-0.1	12.3	-12.6	.
COc1ccc(Nc2nc3ccccc3s2)cc1	-18.1	5.7	19.6	3.6	27.0	24.7	.
Cc1ccc(C(=O)N/N=C/c2nc3ccccc3n2C)cc1	8.9	22.9	14.1	5.9	28.2	53.6*	38.8*
O=c1c2ccccc2nc2n1CCS2	.	15.7	15.5	4.0	-5.2	-1.3	.
Cc1cc(C(=O)Nc2ccc(Cl)cc2)c(C)n1-c1ccccc1	.	14.9	10.2	35.6	38.5	55.7*	54.1*
O=C(/C=C/c1ccc2c(c1)OCO2)c1ccccn1	12.6	.	8.3	21.8	32.0	56.0*	43.5*

Screens from PubChem BioAssay.
